Unmarked numbers belong to inactive results. For some of these results: Results with a measured potency or affinity are listed apart. The source made the active and inactive calls. Unless noted, the rule behind the calls is not given here.

The source of these data is PubChem BioAssay.

Experiment [1] is described as follows: antimalarial activity against Dd2 strain (AID 2302;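 active = growth inhibition above 50% at the single 2 µM test dose, taken to imply half-maximal potency below 2 µM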;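 note: 0% = DMSO untreated growth and 100% = chloroquine plus artemisinin killed control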). The settings on record: P. falciparum Dd2 in RBCs, LDH growth readout, 72 h; at 2 µM; active compounds read high.
A short description of experiment [2]: HepG2 cytotoxicity, primary screen, cytotoxicity control for P. falciparum antimalarial project, cell-based, ATP luminescence (AID 2303;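 active = inhibition above 50%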;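 note: 0% = DMSO wells and 100% = digitonin-killed cells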). The note with it: HepG2 viability, 24-48 h, at 10 µM, active compounds read high.
Experiment [3] addresses L-lactate dehydrogenase (Plasmodium falciparum (isolate CDC / Honduras)) (UniProt Q27743). Briefly: PfLDH activity inhibition – cell lysate, 3D7 strain, counter-screen for P. falciparum growth inhibition project (AID 2304).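 Note: 0% = vehicle and 100% = reference inhibitor.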 The settings on record: P. falciparum 3D7 crude extract, LDH APAD/NBT absorbance; at 2 µM; active compounds read high. (Counterscreens check selectivity or assay interference.)

Experiment [4] is described as follows: inhibition of 3D7 malaria parasite growth – strain 3D7 (AID 2306).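 Note: 0% = DMSO wells and 100% = chloroquine plus artemisinin control wells.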 The settings on record: P. falciparum 3D7 erythrocytic growth, LDH absorbance, 72 h; at 2 µM; active compounds read high.
In experiment [5] the target is Calcium-dependent protein kinase 1 (Plasmodium falciparum (isolate 3D7)) (UniProt P62344). Briefly: PfCDPK1 kinase inhibitors, biochemical, TCAMS library (AID 1159585; cut-off not given, nearly all actives have IC50 up to about 0.98 µM;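 note: inhibitors leave more ATP so luminescence rises with inhibition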). The settings on record: recombinant PfCDPK1, Kinase-Glo ATP depletion luminescence.
Experiment [6] deals with Plasmodium falciparum protein kinase 6 (PK6, PF3D7_1337100) (UniProt Q8IDW1). The experiment in a line: PfPK6 kinase inhibitors, biochemical, TCAMS library (AID 1159586). The note with it: recombinant PfPK6, Kinase-Glo ATP depletion luminescence. A general note: Kinase-Glo measures the ATP left after a reaction by luminescence.
The target of experiment [7] is Protein kinase 7 (PK7), Plasmodium falciparum 3D7 (PF3D7_0213400) (UniProt Q7YTF7). The experiment in a line: inhibition of Plasmodium PK7 catalytic activity – biochemical, TCAMS antimalarial set, Kinase-Glo luminescence (AID 1159587). The settings on record: recombinant PfPK7, Kinase-Glo ATP depletion luminescence.
Experiment [8] concerns the target Calcium-dependent protein kinase 4 (Plasmodium falciparum (isolate 3D7)) (UniProt Q8IBS5). The experiment in a line: PfCDPK4 kinase inhibitors, biochemical, TCAMS library (AID 1159588; cut-off not given, nearly all actives have IC50 up to about 0.91 µM). The note with it: recombinant PfCDPK4, Kinase-Glo ATP depletion luminescence.

Chain of L-lactate dehydrogenase (Plasmodium falciparum (isolate CDC / Honduras)) (Q27743 whole entry, looked up): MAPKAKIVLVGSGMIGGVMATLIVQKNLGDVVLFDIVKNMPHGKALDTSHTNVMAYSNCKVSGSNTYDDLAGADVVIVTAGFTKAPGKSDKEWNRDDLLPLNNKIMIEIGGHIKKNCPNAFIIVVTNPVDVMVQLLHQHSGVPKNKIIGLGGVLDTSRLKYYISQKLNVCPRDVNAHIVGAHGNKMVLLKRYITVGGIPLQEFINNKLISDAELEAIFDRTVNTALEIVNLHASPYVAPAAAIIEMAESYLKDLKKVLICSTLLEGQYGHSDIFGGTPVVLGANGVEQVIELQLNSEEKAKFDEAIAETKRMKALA
Chain of Plasmodium falciparum protein kinase 6 (PK6, PF3D7_1337100) (Q8IDW1 1-305): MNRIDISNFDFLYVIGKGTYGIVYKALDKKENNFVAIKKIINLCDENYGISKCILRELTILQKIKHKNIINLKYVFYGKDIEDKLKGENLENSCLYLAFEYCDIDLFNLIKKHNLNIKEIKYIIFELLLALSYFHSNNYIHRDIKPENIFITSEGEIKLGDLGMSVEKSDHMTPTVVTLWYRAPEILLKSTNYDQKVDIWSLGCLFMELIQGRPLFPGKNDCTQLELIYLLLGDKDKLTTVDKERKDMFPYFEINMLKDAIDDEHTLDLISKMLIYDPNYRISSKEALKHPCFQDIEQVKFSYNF
Chain of Calcium-dependent protein kinase 1 (Plasmodium falciparum (isolate 3D7)) (P62344 whole entry, looked up): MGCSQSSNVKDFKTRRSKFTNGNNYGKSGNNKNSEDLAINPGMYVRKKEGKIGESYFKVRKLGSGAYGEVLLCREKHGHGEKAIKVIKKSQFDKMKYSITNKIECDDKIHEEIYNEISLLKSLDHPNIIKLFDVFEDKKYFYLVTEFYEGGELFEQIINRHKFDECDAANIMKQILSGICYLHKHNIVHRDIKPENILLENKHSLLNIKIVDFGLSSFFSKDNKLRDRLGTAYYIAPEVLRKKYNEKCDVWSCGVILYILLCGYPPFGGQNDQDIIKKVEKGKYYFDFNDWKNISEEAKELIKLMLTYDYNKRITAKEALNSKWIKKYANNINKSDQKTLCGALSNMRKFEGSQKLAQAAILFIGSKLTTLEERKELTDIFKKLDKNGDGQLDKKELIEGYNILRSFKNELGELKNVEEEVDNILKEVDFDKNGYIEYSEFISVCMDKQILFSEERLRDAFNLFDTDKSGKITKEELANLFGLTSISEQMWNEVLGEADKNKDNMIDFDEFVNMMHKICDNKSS
Chain of Calcium-dependent protein kinase 4 (Plasmodium falciparum (isolate 3D7)) (Q8IBS5 whole entry, looked up): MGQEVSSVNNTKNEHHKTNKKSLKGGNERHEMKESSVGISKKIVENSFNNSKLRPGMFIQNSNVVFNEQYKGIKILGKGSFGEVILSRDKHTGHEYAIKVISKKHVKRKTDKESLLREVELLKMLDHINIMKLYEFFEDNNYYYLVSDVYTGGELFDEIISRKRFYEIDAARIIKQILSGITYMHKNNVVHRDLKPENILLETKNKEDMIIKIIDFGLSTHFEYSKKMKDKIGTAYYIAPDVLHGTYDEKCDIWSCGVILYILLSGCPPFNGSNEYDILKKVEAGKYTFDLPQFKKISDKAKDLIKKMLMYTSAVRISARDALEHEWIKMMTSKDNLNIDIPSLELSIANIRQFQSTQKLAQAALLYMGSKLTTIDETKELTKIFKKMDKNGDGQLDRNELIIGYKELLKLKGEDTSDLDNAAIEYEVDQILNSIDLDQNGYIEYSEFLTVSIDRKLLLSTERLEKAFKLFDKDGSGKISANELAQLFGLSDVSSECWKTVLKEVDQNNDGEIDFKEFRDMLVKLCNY
Chain of Protein kinase 7 (PK7), Plasmodium falciparum 3D7 (PF3D7_0213400) (Q7YTF7 1-343): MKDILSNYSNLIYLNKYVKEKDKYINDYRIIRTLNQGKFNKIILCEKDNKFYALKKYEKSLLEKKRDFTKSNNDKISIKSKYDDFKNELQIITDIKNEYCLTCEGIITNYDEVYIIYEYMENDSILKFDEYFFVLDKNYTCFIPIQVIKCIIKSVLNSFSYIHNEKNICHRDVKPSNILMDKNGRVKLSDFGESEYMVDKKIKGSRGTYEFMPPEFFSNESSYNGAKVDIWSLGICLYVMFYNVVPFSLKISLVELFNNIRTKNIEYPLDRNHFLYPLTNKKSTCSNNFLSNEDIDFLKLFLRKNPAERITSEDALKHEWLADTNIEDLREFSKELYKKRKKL

Broadly, the inhibition is the relative decrease from the control value, in per cent. For the compound `Cc1ccc(NC(=O)c2ccc(CN3CCCN(Cc4cccc(Cl)c4)CC3)cc2)cc1C`, the growth inhibition is 18% in experiment [1] and 84% (active) in experiment [4]. Also, the inhibition in experiment [2] was 41%; in experiment [3], 2%. The outcome in experiment [5], in experiment [6], in experiment [7] and in experiment [8] was inactive.

Turning to `Cc1cc(N[C@@H](CC(C)C)C(=O)NC2CCCC2)nc(NCC2CCCCC2)n1`, the growth inhibition in experiment [1] was 88% (active); in experiment [4], 101% (active). In addition, the inhibition in experiment [2] was 8%; in experiment [3], 0%. For the same compound, the outcome in experiment [5], in experiment [6], in experiment [7] and in experiment [8] was inactive.

On to `Cc1cccc(Nc2nccc(NCC(O)c3cccc(C(F)(F)F)c3)n2)c1` (stereo not given), for which the growth inhibition in experiment [1] was 94% (active); in experiment [4] it was 100% (active). In addition, the values for the inhibition in experiment [2] and in experiment [3] were 25% and -2%, respectively. Besides, the result in experiment [5], in experiment [6], in experiment [7] and in experiment [8] was inactive.

Consider `Cc1ccoc1C(=O)Nc1cccc(-c2cccc(-c3nc4ccccc4[nH]3)c2)c1`, for which the growth inhibition in experiment [1] was 20%; in experiment [4], 85% (active). Also, the figures for the inhibition in experiment [2] and in experiment [3] were 43% and -2%, respectively. Also, the result in experiment [5], in experiment [6], in experiment [7] and in experiment [8] was inactive.

As for `CC(C)(C)c1cc(C(=O)N2CCN(c3ncccc3C(F)(F)F)CC2)n(Cc2ccccc2)n1`, the growth inhibition in experiment [1] was 99% (active); in experiment [4], 100% (active). The inhibition in experiment [2] is -8%; in experiment [3], 1%. For the same compound, the result in experiment [5], in experiment [6], in experiment [7] and in experiment [8] was inactive.

As to `CCC(C)CN1CCCN(c2ccc(NC(=O)c3cccs3)cc2)CC1` (stereo not given), the growth inhibition in experiment [1] is 95% (active); in experiment [4] it was 91% (active). Moreover, the inhibition in experiment [2] is 4%; in experiment [3], -2%. Besides, the outcome in experiment [5], in experiment [6], in experiment [7] and in experiment [8] was inactive.

As for `CC(C)CNCc1ccc(-c2ccc(CNC3CCN(Cc4ccccc4)CC3)cc2)cc1`, the growth inhibition was 96% (active) in experiment [1] and 100% (active) in experiment [4]. Further, the inhibition in experiment [2] was 16%; in experiment [3], 4%. Besides, the result in experiment [5], in experiment [6], in experiment [7] and in experiment [8] was inactive.

On to `O=C(Nc1ccc(Cl)cc1)c1ccc(CN2CCCN(Cc3ccccc3)CC2)cc1`, for which the growth inhibition is 2% in experiment [1] and 96% (active) in experiment [4]. The results for the inhibition in experiment [2] and in experiment [3] were 46% and 1%, respectively. Besides, the outcome in experiment [5], in experiment [6], in experiment [7] and in experiment [8] was inactive.

Consider `O=C(NCCCNc1ccc2ccccc2n1)c1cc2c(Cl)cc(Cl)cc2[nH]1`, for which the growth inhibition in experiment [1] and in experiment [4] was 100% (active) each time. Further, the inhibition in experiment [2] is 40%; in experiment [3] it was 4%. Also, the result in experiment [5], in experiment [6], in experiment [7] and in experiment [8] was inactive.

`Oc1ccc2ncnc(Nc3ccc(OCc4cccc(F)c4)c(Cl)c3)c2c1`: the values for the growth inhibition in experiment [1] and in experiment [4] were 30% and 100% (active), respectively. The inhibition was 24% in experiment [2] and 2% in experiment [3]. In addition, the outcome in experiment [5], in experiment [6], in experiment [7] and in experiment [8] was inactive.

Turning to `C[C@H](NC(=O)[C@H](Cc1ccccc1)NC(=O)OC(C)(C)C)C(=O)N[C@@H](CC1CCCCC1)C(O)CN` (stereo not given in full), the growth inhibition in experiment [1] was 64% (active); in experiment [4], 96% (active). Further, the inhibition is -4% in experiment [2] and -5% in experiment [3]. Moreover, the outcome in experiment [5], in experiment [6], in experiment [7] and in experiment [8] was inactive.

Take `O=C(NC1CCN(Cc2ccccc2)CC1)c1cccc(-c2cc3cc(Cl)c(Cl)cc3[nH]2)c1`: the growth inhibition in experiment [1] was 86% (active); in experiment [4], 100% (active). Moreover, the inhibition in experiment [2] is 15%; in experiment [3] it was -6%. The outcome in experiment [5], in experiment [6], in experiment [7] and in experiment [8] was inactive.

In the case of `Cc1nc(-c2nc(NCc3ccncc3)ncc2-c2ccsc2)sc1C`, the growth inhibition was 83% (active) in experiment [1] and 91% (active) in experiment [4]. Further, the values for the inhibition in experiment [2] and in experiment [3] were 8% and 2%, respectively. For the same compound, the result in experiment [5], in experiment [6], in experiment [7] and in experiment [8] was inactive.

In the case of `CNC(=O)NC1=NC(C)(C)N(OCc2ccc(Cl)c(Cl)c2)C(NC(=O)NC)=N1`, the results for the growth inhibition in experiment [1] and in experiment [4] were -3% and 99% (active), respectively. Besides, the figures for the inhibition in experiment [2] and in experiment [3] were 1% and -2%, respectively. For the same compound, the result in experiment [5], in experiment [6], in experiment [7] and in experiment [8] was inactive.

Consider `O=c1cc(NCCCNCc2ccccc2-c2ccccc2)[nH]c2ccccc12`, for which the growth inhibition in experiment [1] was 46%; in experiment [4] it was 88% (active). The inhibition is 0% in experiment [2] and -1% in experiment [3]. Also, the result in experiment [5], in experiment [6], in experiment [7] and in experiment [8] was inactive.

Turning to `CC1CCN(CC[C@H]2CCCN2S(=O)(=O)c2cccc(NC(=O)Nc3ccc(C(F)(F)F)cc3)c2)CC1`, the values for the growth inhibition in experiment [1] and in experiment [4] were 41% and 100% (active), respectively. The values for the inhibition in experiment [2] and in experiment [3] were 12% and 2%, respectively. Further, the outcome in experiment [5], in experiment [6], in experiment [7] and in experiment [8] was inactive.

With `NC(=O)Nc1ccc2cn[nH]c2c1`, the growth inhibition is -2% in experiment [1] and 97% (active) in experiment [4]. The inhibition in experiment [2] was 4%; in experiment [3] it was -3%. The result in experiment [5], in experiment [6], in experiment [7] and in experiment [8] was inactive.

Turning to `O=C(Nc1cccc(Cl)c1Cl)NC1CCN(Cc2cccc(O)c2)CC1`, the values for the growth inhibition in experiment [1] and in experiment [4] were 1% and 98% (active), respectively. The values for the inhibition in experiment [2] and in experiment [3] were 1% and -1%, respectively. For the same compound, the outcome in experiment [5], in experiment [6], in experiment [7] and in experiment [8] was inactive.

Turning to `O=C(c1cc(-c2ccco2)[nH]n1)N1CCN(S(=O)(=O)c2ccc(Br)cc2)CC1`, the growth inhibition in experiment [1] is 90% (active); in experiment [4], 95% (active). Moreover, the inhibition in experiment [2] is 1%; in experiment [3], -5%. In addition, the result in experiment [5], in experiment [6], in experiment [7] and in experiment [8] was inactive.

Turning to `Cc1cc(N[C@@H](Cc2ccccc2)C(=O)Nc2ccccc2)nc(NCCc2cccs2)n1`, the growth inhibition in experiment [1] is 72% (active); in experiment [4], 100% (active). Moreover, the inhibition in experiment [2] and in experiment [3] was -1% each time. Besides, the result in experiment [5], in experiment [6], in experiment [7] and in experiment [8] was inactive.
